Results on twelve molecules are retold here after PubChem BioAssay (Tox21).

Records with an inconclusive call do not appear. Unmarked numbers belong to inactive results. Active and inactive are the calls of the source. The call rests on the fitted dose curve; in most records, active means well fitted curve in the direction sought with a large enough effect in the repeat runs; inconclusive means weak or mixed curves; inactive means no such curve, though single readings can be large; an effect the other way counts as inactive or inconclusive.

Experiment [1] concerns the target Nuclear receptor subfamily 1 group I member 2 (Homo sapiens) (UniProt O75469). The experiment is described as follows: Human pregnane X receptor (PXR) small molecule agonists, qHTS assay (AID 1346982). Further: nearly all actives have a fitted effect of over 35% in size. Further: potency means the concentration at half of the fitted maximal effect. The note with it: PXR-Luc HepG2, CYP3A4 luciferase reporter, 24 h; series mostly up to 92.4 µM. In short, it runs like this:
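Reporter HepG2 cells expressing PXR-Luc are cultured in charcoal-stripped FBS (5%), treated with compounds for 24 hr at 37 C, and assayed by ONE-Glo luminescence after 30 min at room temperature.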

Experiment [2] deals with Cytochrome P450 2D6 (Homo sapiens) (UniProt P10635). The experiment is described as follows: Cytochrome P450 Family 2 Subfamily D Member 6 (CYP2D6) small molecule antagonists: luciferase reporter qHTS assay (AID 1671196). Further: nearly all actives have a fitted effect of over 50% in size. Further: potency means the concentration at half of the fitted maximal effect. The note with it: P450-Glo CYP2D6 enzyme assay, luciferin luminescence, 1 h; series mostly up to 115 µM. In short, it runs like this:
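Test chemicals meet CYP2D6 plus proluciferin substrate (10 min, RT); NADPH regenerating solution then drives turnover for 1 h. Detection reagent halts the reaction; luminescence measured after 20 min.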
In general terms: In a reporter assay the amount or activity of a reporter protein is the signal.

The target in experiment [3] is Cytochrome P450 2C19 (Homo sapiens) (UniProt P33261). Kind of experiment: Cytochrome P450 Family 2 Subfamily C Member 19 (CYP2C19) small molecule antagonists: luciferase reporter qHTS assay (AID 1671197). Further: nearly all actives have a fitted effect of over 65% in size. Further: potency means the concentration at half of the fitted maximal effect. The note with it: P450-Glo CYP2C19 enzyme, luciferin luminescence, 1 h; series mostly up to 115 µM. In outline: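 Luminescent readout of CYP2C19 activity: luciferin product detected 20 min after adding detection reagent. Before that, compound and enzyme-substrate mix preincubated 10 min at room temperature; NADPH-regenerating system started a 1 h, 37C reaction. Ketoconazole as positive control.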

The target of experiment [4] is Cytochrome P450 2C9 (Homo sapiens) (UniProt P11712). The experiment is described as follows: Cytochrome P450 Family 2 Subfamily C Member 9 (CYP2C9) small molecule antagonists: luciferase reporter qHTS assay (AID 1671198). Further: nearly all actives have a fitted effect of over 50% in size. Further: potency means the concentration at half of the fitted maximal effect. The note with it: P450-Glo CYP2C9 enzyme assay, luciferin luminescence; series mostly up to 115 µM. In outline: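 Enzyme-substrate mix preincubated with compound 10 min at room temperature; reaction started with NADPH regeneration solution, 1 h 37C. Luminescent luciferin product read after 20 min detection reagent.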

Experiment [5] concerns the target Cytochrome P450 1A2 (Homo sapiens) (UniProt P05177). The experiment is described as follows: Cytochrome P450 Family 1 Subfamily A Member 2 (CYP1A2) small molecule antagonists: luciferase reporter qHTS assay (AID 1671199). Further: nearly all actives have a fitted effect of over 50% in size. Further: potency means the concentration at half of the fitted maximal effect. The note with it: P450-Glo CYP1A2 enzyme, luciferin luminescence, 1 h; series mostly up to 115 µM. In short, it runs like this: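 Steps: enzyme-substrate mix dispensed; test compounds and furafylline control pinned in; 10 min room temperature; NADPH regeneration solution added, 1 h; reaction stopped with luciferin detection reagent; luminescence read after 20 min.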

Experiment [6] addresses Cytochrome P450 3A4 (Homo sapiens) (UniProt P08684). Kind of experiment: Cytochrome P450 Family 3 Subfamily A Member 4 (CYP3A4) small molecule antagonists: luciferase reporter qHTS assay (AID 1671201). Further: nearly all actives have a fitted effect of over 50% in size. Further: potency means the concentration at half of the fitted maximal effect. The note with it: P450-Glo CYP3A4 enzyme, luciferin luminescence, 1 h; series mostly up to 115 µM. In short, it runs like this:
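P450-Glo CYP3A4 system with proluciferin substrate; compounds preincubated 10 min RT with enzyme-substrate mix, then NADPH regeneration added for 1 h RT. Detection reagent 20 min, luminescence read as relative luminescence units.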

The target in experiment [7] is Voltage-gated inwardly rectifying potassium channel KCNH2 (Homo sapiens) (UniProt Q12809). Kind of experiment: Human Ether-a-go-go-Related Gene (hERG) channel small molecule antagonists: fluorescence cell-based qHTS assay (AID 1671200). The note with it: hERG-U2OS cells, FluxOR thallium flux fluorescence; series mostly up to 76.8 µM. In short, it runs like this: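 U2OS cells expressing the channel were plated at 1000 cells/well, incubated overnight at 37 C, then loaded with FluxOR II thallium-sensitive dye for 1 h at room temperature in the dark, with a further 10 min at room temperature before stimulation.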
In general terms: hERG is a cardiac potassium channel; its block is linked to QT prolongation.
On the % scale 0 is the no-effect control and ±100 the full control effect.

Chain of Cytochrome P450 3A4 (Homo sapiens) (P08684 whole entry, looked up): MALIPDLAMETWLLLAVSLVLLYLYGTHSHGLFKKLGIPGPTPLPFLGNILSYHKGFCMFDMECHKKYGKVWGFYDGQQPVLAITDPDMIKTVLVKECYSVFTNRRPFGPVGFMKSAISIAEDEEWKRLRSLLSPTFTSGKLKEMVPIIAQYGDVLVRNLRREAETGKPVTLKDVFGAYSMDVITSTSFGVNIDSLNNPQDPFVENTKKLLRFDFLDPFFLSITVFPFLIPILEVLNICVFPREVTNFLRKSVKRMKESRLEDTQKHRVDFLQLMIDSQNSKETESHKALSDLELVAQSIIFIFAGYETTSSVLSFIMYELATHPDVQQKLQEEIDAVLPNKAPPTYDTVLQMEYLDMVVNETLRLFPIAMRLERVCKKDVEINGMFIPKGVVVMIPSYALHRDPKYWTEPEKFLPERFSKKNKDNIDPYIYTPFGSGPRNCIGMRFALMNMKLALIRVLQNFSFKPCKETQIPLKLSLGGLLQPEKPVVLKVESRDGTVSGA
Chain of Cytochrome P450 1A2 (Homo sapiens) (P05177 whole entry, looked up): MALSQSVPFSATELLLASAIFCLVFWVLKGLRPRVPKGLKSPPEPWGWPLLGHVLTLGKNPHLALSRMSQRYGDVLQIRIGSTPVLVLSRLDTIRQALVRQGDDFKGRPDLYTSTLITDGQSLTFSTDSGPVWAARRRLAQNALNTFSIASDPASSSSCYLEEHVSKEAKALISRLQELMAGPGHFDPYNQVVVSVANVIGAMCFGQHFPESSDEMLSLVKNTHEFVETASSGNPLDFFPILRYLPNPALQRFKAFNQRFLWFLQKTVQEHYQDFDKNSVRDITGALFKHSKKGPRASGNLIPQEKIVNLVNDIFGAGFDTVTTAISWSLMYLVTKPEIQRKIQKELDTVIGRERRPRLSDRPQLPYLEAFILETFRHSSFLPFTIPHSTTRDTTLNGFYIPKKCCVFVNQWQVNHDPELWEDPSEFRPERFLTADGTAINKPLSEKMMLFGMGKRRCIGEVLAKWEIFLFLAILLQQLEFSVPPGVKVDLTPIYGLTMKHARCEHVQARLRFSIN
Chain of Nuclear receptor subfamily 1 group I member 2 (Homo sapiens) (O75469 whole entry, looked up): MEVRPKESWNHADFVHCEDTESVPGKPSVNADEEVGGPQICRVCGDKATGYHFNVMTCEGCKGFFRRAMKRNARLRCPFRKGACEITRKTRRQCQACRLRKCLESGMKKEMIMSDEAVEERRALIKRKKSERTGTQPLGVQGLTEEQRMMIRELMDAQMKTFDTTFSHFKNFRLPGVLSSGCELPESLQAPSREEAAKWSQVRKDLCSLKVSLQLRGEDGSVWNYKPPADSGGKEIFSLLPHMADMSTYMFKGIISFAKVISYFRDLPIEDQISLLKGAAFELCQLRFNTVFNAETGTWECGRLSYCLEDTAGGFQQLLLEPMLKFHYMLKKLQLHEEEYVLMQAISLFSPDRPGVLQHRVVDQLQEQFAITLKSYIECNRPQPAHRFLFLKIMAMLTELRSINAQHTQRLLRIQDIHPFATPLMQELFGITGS
Chain of Cytochrome P450 2C19 (Homo sapiens) (P33261 whole entry, looked up): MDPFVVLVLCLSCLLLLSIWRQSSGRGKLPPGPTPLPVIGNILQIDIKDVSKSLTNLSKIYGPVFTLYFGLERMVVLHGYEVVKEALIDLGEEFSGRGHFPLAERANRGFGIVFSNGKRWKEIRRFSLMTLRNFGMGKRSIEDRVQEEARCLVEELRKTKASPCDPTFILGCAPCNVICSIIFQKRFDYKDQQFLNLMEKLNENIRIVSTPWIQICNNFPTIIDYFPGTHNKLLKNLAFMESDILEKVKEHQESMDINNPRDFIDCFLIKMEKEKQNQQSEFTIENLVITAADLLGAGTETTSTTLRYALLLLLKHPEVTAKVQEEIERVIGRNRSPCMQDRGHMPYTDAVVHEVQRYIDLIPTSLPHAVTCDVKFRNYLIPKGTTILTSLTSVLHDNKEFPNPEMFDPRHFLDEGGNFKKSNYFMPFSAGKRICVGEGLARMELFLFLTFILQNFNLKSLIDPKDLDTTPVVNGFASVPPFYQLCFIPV
Chain of Cytochrome P450 2C9 (Homo sapiens) (P11712 whole entry, looked up): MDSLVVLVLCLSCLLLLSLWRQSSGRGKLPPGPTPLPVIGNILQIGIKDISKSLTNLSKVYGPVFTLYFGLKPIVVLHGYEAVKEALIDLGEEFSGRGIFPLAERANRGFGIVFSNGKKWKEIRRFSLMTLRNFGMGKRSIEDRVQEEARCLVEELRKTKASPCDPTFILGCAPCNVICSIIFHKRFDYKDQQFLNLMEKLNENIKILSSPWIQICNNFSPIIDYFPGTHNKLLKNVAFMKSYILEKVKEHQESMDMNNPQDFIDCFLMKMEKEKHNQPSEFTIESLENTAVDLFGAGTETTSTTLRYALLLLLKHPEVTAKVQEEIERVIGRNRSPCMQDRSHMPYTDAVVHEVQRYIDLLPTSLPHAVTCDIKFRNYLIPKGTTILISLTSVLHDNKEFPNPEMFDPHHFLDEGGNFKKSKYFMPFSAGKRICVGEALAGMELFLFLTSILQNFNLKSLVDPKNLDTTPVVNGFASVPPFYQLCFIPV
Chain of Voltage-gated inwardly rectifying potassium channel KCNH2 (Homo sapiens) (Q12809 whole entry, looked up): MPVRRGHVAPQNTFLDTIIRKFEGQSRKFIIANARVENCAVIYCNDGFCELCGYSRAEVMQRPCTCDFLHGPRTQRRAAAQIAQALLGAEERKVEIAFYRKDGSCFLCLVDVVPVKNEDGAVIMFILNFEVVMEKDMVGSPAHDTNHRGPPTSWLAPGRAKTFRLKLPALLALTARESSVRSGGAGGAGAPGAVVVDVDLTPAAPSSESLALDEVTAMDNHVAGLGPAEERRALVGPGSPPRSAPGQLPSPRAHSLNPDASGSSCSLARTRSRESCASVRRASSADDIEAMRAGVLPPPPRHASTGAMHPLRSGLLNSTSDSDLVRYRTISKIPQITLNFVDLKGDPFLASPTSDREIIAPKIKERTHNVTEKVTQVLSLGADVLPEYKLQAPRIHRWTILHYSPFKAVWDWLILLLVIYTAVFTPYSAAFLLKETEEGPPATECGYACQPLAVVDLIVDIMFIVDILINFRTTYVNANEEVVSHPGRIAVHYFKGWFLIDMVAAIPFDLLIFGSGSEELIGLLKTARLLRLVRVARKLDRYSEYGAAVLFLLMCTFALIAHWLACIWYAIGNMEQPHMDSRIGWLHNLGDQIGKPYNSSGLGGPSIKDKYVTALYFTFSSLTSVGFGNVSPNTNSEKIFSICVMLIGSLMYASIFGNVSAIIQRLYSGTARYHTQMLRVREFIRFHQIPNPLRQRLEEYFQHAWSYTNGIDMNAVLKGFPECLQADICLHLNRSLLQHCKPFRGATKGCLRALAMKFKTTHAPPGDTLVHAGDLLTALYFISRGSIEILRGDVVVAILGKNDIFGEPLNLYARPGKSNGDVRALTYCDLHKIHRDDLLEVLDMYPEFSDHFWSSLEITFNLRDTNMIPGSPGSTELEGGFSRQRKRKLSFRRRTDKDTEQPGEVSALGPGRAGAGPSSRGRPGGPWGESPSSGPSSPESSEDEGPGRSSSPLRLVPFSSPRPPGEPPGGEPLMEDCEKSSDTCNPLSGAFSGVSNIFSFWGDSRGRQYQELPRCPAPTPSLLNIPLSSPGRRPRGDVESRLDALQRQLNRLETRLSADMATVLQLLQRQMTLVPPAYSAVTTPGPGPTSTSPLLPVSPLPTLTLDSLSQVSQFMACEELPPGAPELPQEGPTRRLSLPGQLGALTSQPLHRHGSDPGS
Chain of Cytochrome P450 2D6 (Homo sapiens) (P10635 whole entry, looked up): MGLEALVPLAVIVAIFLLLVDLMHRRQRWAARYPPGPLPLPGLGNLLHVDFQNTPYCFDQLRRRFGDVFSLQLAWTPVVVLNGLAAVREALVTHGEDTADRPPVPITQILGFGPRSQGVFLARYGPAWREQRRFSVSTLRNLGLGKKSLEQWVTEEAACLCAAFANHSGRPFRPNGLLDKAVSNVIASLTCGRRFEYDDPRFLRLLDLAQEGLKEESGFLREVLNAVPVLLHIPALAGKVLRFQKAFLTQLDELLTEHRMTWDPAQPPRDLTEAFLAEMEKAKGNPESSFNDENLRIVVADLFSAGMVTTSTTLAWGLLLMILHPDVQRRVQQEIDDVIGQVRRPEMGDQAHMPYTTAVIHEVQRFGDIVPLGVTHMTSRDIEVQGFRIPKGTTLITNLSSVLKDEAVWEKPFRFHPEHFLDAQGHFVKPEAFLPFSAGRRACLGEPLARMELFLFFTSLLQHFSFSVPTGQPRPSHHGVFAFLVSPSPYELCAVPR

For the molecule `Nc1nc(=O)n([C@@H]2O[C@H](CO)[C@@H](O)[C@@H]2F)cc1I`, the Potency entry in experiment [1], in experiment [2], in experiment [3], in experiment [4], in experiment [5] and in experiment [6] was “inactive” in each case.

For the molecule `Nc1c(NC/C=C\COc2cc(CN3CCCCC3)ccn2)c(=O)c1=O`, the activation in experiment [1] is -1.56% [at 19 µM]. The Potency is 12 µM (active) in experiment [2] and 6.74 µM (active) in experiment [6]. Further, the activity change, negative = inhibition in experiment [3] was -27.3% [at 23.6 µM]; in experiment [4], -15.9% [at 23.6 µM]; in experiment [5], 11.8% [at 23.6 µM]; in experiment [7] it was 0.241% [at 15.8 µM].

As for `Cc1ccccc1N1CCN(CCc2nnc3n2CCCC3)CC1`, the Potency entry in experiment [1], in experiment [3], in experiment [4] and in experiment [6] was “inactive” throughout. Further, the Potency in experiment [2] was 13.8 µM (active).

As to `CC(=O)Nc1ccc(C)cc1`, the Potency entry in experiment [1], in experiment [2], in experiment [4], in experiment [7] and in experiment [6] was “inactive” each time. In experiment [5], the Potency is 39.6 µM (active).

With `CC(Cl)COP(=O)(OCC(C)Cl)OCC(C)Cl` (centres undefined), the Potency in experiment [1] is 13.6 µM (active); in experiment [3] it was 19.9 µM (active); in experiment [5] it was 22.3 µM (active). Further, the Potency result in experiment [2], in experiment [7] and in experiment [6] was “inactive” each time.

Take `CC(=O)OCC(=O)[C@@]1(O)[C@H](OC(C)=O)C[C@H]2[C@@H]3CCC4=CC(=O)C=C[C@]4(C)[C@@]3(F)[C@@H](O)C[C@@]21C`: the Potency entry in experiment [1], in experiment [2], in experiment [4], in experiment [5] and in experiment [7] was “inactive” each time.

On to `CCCCCC1CCCC(=O)O1` (centres undefined), for which the Potency result in experiment [1], in experiment [2], in experiment [4] and in experiment [6] was “inactive” each time. For the same molecule, the Potency in experiment [3] was 79.6 µM (active).

As to `O=C(O)C(=O)Nc1cccc(-c2nn[nH]n2)c1`, the Potency entry in experiment [1], in experiment [2], in experiment [4], in experiment [5], in experiment [7] and in experiment [6] was “inactive” throughout.

On to `Cc1ccccc1C(=O)N1CC/C(=N\OS(=O)(=O)O)c2ccc(Cl)cc21`, for which the Potency entry in experiment [1], in experiment [2], in experiment [5] and in experiment [7] was “inactive” throughout. Besides, the Potency in experiment [4] was 4.36 µM (active).

For the molecule `Nc1ccnc(=O)[nH]1`, the Potency result in experiment [1], in experiment [2], in experiment [4], in experiment [5], in experiment [7] and in experiment [6] was “inactive” in each case.

Take `CC1=NN(c2ccc(S(=O)(=O)O)cc2)C(=O)C1N=Nc1ccccc1` (centres undefined): the Potency entry in experiment [1], in experiment [2], in experiment [3], in experiment [5], in experiment [7] and in experiment [6] was “inactive” in each case.

For `CCCCCCCCC(=O)OCC`, the Potency entry in experiment [1], in experiment [2], in experiment [4], in experiment [5], in experiment [7] and in experiment [6] was “inactive” each time.
